POLB inh: blocks human DNA polymerase beta activity; P06746; Pol beta primer extension/strand displacement, fluorescence kinetic; Potency, µM (doses to about 114 µM), inactives show top-dose activity change, negative = inhibition, hits mostly inhibitors; 340,000 tested, 1.3% active; AID 485314; note: % is set by controls: 0 for no effect and ±100 for the full control effect
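10 nM enzyme + cpd, 15 min RT; start with substrate 50 nM final; read 0 min and after 10 min RT. Corrected, normalized data; 4-parameter Hill curve fit.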
FEN1 inh: human FEN1 inhibition; AID 588795; Potency, µM (top dose mostly 114 µM), without a hit: at the highest dose activity change, negative = inhibition, hits mostly inhibitors; 390,000 tested, 0.35% active; Recombinant FEN1 flap cleavage, fluorescence, 15 min; P39748; note: % is set by controls: 0 for no effect and ±100 for the full control effect; nearly all actives have a fitted effect of over 65% in size
Target sequence (P39748 whole entry, looked up): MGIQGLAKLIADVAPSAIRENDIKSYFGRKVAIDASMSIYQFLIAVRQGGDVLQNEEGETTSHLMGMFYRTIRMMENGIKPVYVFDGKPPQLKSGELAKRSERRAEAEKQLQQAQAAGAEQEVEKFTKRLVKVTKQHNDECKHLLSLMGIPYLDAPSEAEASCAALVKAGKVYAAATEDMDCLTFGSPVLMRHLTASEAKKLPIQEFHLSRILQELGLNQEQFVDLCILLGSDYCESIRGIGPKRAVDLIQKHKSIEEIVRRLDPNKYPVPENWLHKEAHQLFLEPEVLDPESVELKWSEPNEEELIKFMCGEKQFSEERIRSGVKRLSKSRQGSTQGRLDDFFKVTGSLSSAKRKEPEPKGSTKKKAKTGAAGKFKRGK
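Reaction started by adding substrate (50 nM final) to 10 nM enzyme after 15 min room-temperature compound preincubation. Reads at 0 and 15 min, with data normalized and fitted to a four-parameter Hill equation.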
POLI inh: blocks human DNA polymerase iota activity | Pol iota fluorescent replication assay, 10 min | 390,000 tested, 1% active | Potency, µM (titrated, usually from 115 µM), inactives show at the top dose activity, negative = inhibition, hits mostly inhibitors | Q9UNA4
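Pol iota at 10 nM preincubated 15 min with compounds at room temperature; reaction started with fluorescent substrate, 50 nM final. Fluorescence read kinetically at 0 and 10 min; buffer-only wells as negative control.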
POLK inh: inhibitors of human DNA polymerase kappa | Potency, µM (highest dose often 107 µM), for inactives: at the highest dose activity, negative = inhibition, usual class: inhibitors | purified Pol kappa, fluorescent DNA synthesis assay, 10 min | AID 588579 | 400,000 tested, 0.53% active | Q9UBT6; note: % is set by controls: 0 for no effect and ±100 for the full control effect
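Pol kappa 10 nM + cpd, 15 min RT; start w/ substrate 50 nM final; fluorescence kinetic read, 0 and 10 min. Neg ctrl: buffer, no enzyme.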
Pol eta inh: inhibitors of human DNA polymerase eta; recombinant Pol eta, fluorescent DNA replication assay; Potency, µM (top dose mostly 114 µM), without a hit: at the highest dose activity change, negative = inhibition, actives largely listed as inhibitors; 390,000 tested, 1.2% active; AID 588591; note: % is set by controls: 0 for no effect and ±100 for the full control effect
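Pol eta at 10 nM preincubated with compounds 15 min at room temperature; reaction started with fluorescent substrate (50 nM final) and read kinetically at 0 and 10 min.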
WRN inhibitor: WRN helicase (human) inhibition. Q14191. WRN helicase unwinding, fluorescent forked duplex, kinetic. Potency, µM (doses to about 114 µM), for the others: at the highest dose activity change, negative = inhibition, hits mostly inhibitors. 360,000 tested, 0.46% active; note: % is set by controls: 0 for no effect and ±100 for the full control effect; nearly all actives have a fitted effect of over 55% in size
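Kinetic fluorescence helicase assay: unwinding of a quenched forked DNA duplex (100 nM final) with 2 mM ATP final raises red fluorescence (525/598 nm). Compounds sat 15 min at room temperature with 20 nM WRN beforehand.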
An asterisk follows results filed as active; ? = inconclusive; · = no result shown; ! = not active in a repeat; [ ] = remark or other dose. Sampled rows, rich in hits. Any-hit rate of the full collection: about 2.4%. Calls come from the whole dose curve; as a rule, active = well fitted curve in the direction sought with a large enough effect; inconclusive = small, poorly fitted or top-dose-only effect, or another doubt; inactive = no such curve, though single readings can be large; an effect the other way counts as inactive or inconclusive. Potency is the fitted concentration of half-maximal effect.

SMILES	POLB inh	FEN1 inh	POLI inh	POLK inh	Pol eta inh	WRN inhibitor
O=C(O)CCc1ccc(-c2ccc(Cl)cc2)n1Cc1ccco1	?	-1%	43%	-2%	?	-18%
O=C(Nc1nnc(-c2ccc(F)cc2)s1)c1ccco1	35%	-13%	15%	-2%	-13%	0%
CCCN(CCC)c1ccc(/C=C/c2ccnc3ccccc23)cc1	·	-1%	24%	-1%	·	·
COc1ccc(OC)c(CNC(=O)c2ccc(NC(=O)c3nsc4ccccc34)cc2)c1	40%	-14%	89µM*	-8%[60.1 µM]	-8%	·
COC(=O)C1CCN(C(=O)COC(=O)CNS(=O)(=O)c2ccc(SC)c([N+](=O)[O-])c2)CC1	·	-10%	79µM*	-41%	?	-10%[11.6 µM]
C=C1CC[C@H](O)C/C1=C/C=C1\CCC[C@]2(C)C([C@H](C)CC[C@@H](O)C(C)(C)O)CC[C@@H]12 (some centres not stated)	·	·	·	2%[19.4 µM]	·	·
CCCCN(C(=O)c1cc(-c2ccco2)nc2ccccc12)c1c(N)n(CCCC)c(=O)[nH]c1=O	·	-16%	18µM*	79µM*	50µM*	?
COc1ccc(-c2cc3nc4n(c(=O)c3s2)CCC4)cc1	-16%	-1%	-5%[58.9 µM]	-1%	-4%	1%
O=C(Nc1nc2c(s1)CCCC2)c1ccc(Br)s1	-1%	-14%	79µM*	-6%	-9%	-19%
COc1ccccc1C1(O)CCN(CCCn2c3ccccc3c3ccccc32)CC1	·	·	·	-3%[60.1 µM]	·	·
O=C(O)c1cc(N=Nc2c(O)ccc3ccccc23)cc(C(=O)O)c1	-4%	?	6%	20µM*	18µM*	-29%[57.1 µM]
COc1cc(/C=N/Nc2ccc(S(N)(=O)=O)cc2[N+](=O)[O-])cc(OC)c1O	?	-9%	40µM*	-20%	?	-6%[11.6 µM]
O=C(Nc1ccc(-c2nc3ccccc3[nH]2)cc1)c1ccccc1NS(=O)(=O)c1ccc(F)cc1	-24%	?	?	-40%	28µM*	-32%[57.1 µM]
Cn1c(-c2ccccc2)c(/C=N/NC(=O)c2cccnc2)c2ccccc21	56µM*	-35%	21%	-26%	-18%	-17%
Nc1c(/C=C2\C=Nc3ccccc32)c(=O)nc2sc(CC(=O)N3CCOCC3)nn12	2%	19%	4%	-3%	-15%	-12%
CC1(C)C(=O)Nc2ccccc2N1C(=O)COC(=O)c1cccs1	·	-3%	?	?	25µM*	1%[11.6 µM]
CCOC(=O)c1c(-n2c(C)cc(C=O)c2C)sc2c1CCCC2	-20%	-9%	0%	-12%	-12%	-5%
O=C(N/N=C/c1cccc(O)c1)c1cc(-c2ccc3c(c2)OCO3)n[nH]1	?	5%	?	-8%	-12%	4%
CCOc1cc(/C=N/n2c(COc3ccccc3)n[nH]c2=S)ccc1O	2%	5%	17%	8%	-18%	4%
CCCCCCNC(=O)N[C@@H](C(=O)NCCC[C@H]1CN2C(=NC[C@@H]2Cc2ccccc2)N1CCc1cccc(OC)c1)C(C)C	12%	4%	25µM*	-7%	-2%	-7%
O=C(CSc1nc(=O)n2cc(Cl)ccc2n1)Nc1ccc2c(c1)OCO2	·	?	?	-42%	20µM*	-29%
Cc1nnc(N/N=C\c2ccc(-c3ccccc3[N+](=O)[O-])o2)n1N	3%	-14%	4µM*	-18%	-10%	3%[11.6 µM]
COc1ccc2c(c1)c1c(c(=O)n(-c3ccccc3)c(=O)n1CC(=O)Nc1ccc(C)c(C)c1)n2C	52%	-12%	-10%	-16%	-4%	·
O=[N+]([O-])c1ccccc1S(=O)(=O)Nc1ccc(-c2ccc(N3CCCC3)nn2)cc1	·	7%	?	-30%	20µM*	-2%[11.6 µM]
CCn1nc(CC(=O)Nc2ccc(-n3cnnn3)c(C)c2)c2ccccc2c1=O	19%	-2%	-6%	5%	-19%	5%

From PubChem BioAssay
